In PubChem BioAssay AID651919 (Sanford-Burnham Center for Chemical Genomics, 2012):

Target: C-X-C chemokine receptor type 6 (Homo sapiens) (UniProt O00574)
Assay: antagonism of CXCR6 versus CXCR5 signaling – cell-based, CHO-K1 PathHunter beta-arrestin, luminescence, set 4, selectivity assay for CXCR6 antagonist project, profiling panel (AID 651919)
Conditions: run 3, at 79 µM (top of the series)

Sequence of C-X-C chemokine receptor type 6 (Homo sapiens) (O00574 whole entry, looked up): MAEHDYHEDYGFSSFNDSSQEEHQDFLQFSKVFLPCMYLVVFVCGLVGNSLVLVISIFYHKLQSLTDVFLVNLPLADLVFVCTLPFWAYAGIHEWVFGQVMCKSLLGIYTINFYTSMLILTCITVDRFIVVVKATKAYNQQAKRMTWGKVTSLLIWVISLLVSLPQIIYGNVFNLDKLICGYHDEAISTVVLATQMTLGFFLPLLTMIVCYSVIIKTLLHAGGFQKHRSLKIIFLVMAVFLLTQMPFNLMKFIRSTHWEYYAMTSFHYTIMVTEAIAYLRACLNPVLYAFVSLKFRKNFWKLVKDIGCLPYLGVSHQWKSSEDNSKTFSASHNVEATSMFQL

Compound	inhibition [%]
COc1cc(C(=O)NC2CC3CCCC(C2)N3CC(=O)Nc2ccccc2Cl)cc(OC)c1OC (configuration not stated)	99.1
COc1cc(C(=O)NC2CC3CCCC(C2)N3CC(=O)Nc2ccccc2)cc(OC)c1OC (configuration not stated)	92.7
